The campaign covered roughly 1,000 compounds. About 270 (27%) were called active. Not all results are given here. A number with no mark means an inactive call. Rule as the data show it: active = inhibition above about 14%; inactive = the rest.

Sequence of Methyl-CpG-binding domain protein 2 (Homo sapiens) (Q9UBB5 whole entry, looked up, the tested form may be a part): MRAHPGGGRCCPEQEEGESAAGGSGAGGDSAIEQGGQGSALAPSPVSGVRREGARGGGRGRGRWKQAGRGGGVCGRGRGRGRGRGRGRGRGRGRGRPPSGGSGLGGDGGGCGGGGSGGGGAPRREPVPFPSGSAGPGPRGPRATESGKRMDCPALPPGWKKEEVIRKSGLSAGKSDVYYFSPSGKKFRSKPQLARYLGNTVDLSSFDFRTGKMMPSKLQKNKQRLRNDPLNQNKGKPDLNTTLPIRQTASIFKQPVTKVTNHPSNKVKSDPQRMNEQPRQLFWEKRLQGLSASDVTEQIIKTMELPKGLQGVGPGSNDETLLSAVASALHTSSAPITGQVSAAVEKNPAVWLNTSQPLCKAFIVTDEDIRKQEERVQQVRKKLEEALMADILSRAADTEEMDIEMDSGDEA

This test has as its target Methyl-CpG-binding domain protein 2 (Homo sapiens) (UniProt Q9UBB5). The experiment in a line: inhibitors of MBD2 binding to methylated DNA, confirmation, biochemical, TR-FRET, DNA-binding domain, human (AID 720531). As to conditions: TR-FRET MBD2-DBD binding to methylated oligonucleotide; at 4.4 µM; active compounds read high. For orientation: In TR-FRET formats the signal depends on donor and acceptor labels being close together.
The inhibition is the change of the read-out against control, counted positive when it falls. `COc1ccc(N2C(=O)/C(=C/c3ccco3)C(=O)NC2=S)cc1`: the inhibition was 88.4% (active). As to `O=C1NC(=O)N(Cc2ccco2)C(=O)/C1=C\c1ccc(-c2ccc(F)cc2)o1`, the inhibition was 4.49%. With `Cc1cc(/C=C2/C(=O)NC(=O)N(Cc3ccco3)C2=O)c(C)n1-c1ccc(C(=O)O)cc1`, the inhibition was 3.26%.
